Test results: PubChem BioAssay AID493201 (National Center for Advancing Translational Sciences (NCATS), 2011)
Results filed as inconclusive are left out. A call without a number means that no potency is given here. The source made the active and inactive calls. Calls follow the shape of the dose curve; as a rule, active = well fitted activation curve with a large enough effect; inconclusive = small, poorly fitted or top-dose-only effect; inactive = no such curve, though single readings can be large or run the other way.

Assay: qHTS Assay for Identifying a Potential Treatment of Ataxia-Telangiectasia: Secondary assay (no NCS) hit validation;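 also: phosphorylated KAP1 signal as a proxy for ATM-like kinase activity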
Outline: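 hTERT-immortalized A-T patient fibroblasts (F2112), 500 cells/well, exposed to compounds at up to 76.7 uM final without NCS at 37C. KAP-1 phosphorylation measured by AlphaLISA after lysis and 6 h detection at 25C.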
Potency is read from the fitted curve at half-maximal effect.

| SMILES | Potency |
| --- | --- |
| COc1ccc(CCn2c(S)nc3ccccc3c2=O)cc1 | 41.2 µM (active) |
| COc1ccccc1[C@H]1C(c2cccc(Cl)c2)=NN(c2ccccc2)[C@@H]1CO | inactive |
| O=C(CNCc1cccs1)Nc1ccc(OC(F)(F)F)cc1 | inactive |
| O=C(CN1C(=O)c2cccc([N+](=O)[O-])c2C1=O)NCc1ccccc1 | inactive |
| C=C(C)n1c(=O)n(Cc2ccccc2C)c2ccccc21 | inactive |
| COc1cccc(C2C(C(N)=O)=C(C)Nc3nc(CCCO)nn32)c1 (centres undefined) | inactive |
| CC(C)NC(=O)c1ccc(COc2ccc(C(C)(C)C)cc2)o1 | inactive |
| CCC[C@H]1CCCC/C=C\CCCC(=O)OCCN1C(=O)OC(C)(C)C | inactive |
| C=CS(=O)(=O)c1sc(Cl)c(N2CCOCC2)c1[N+](=O)[O-] | inactive |
| CCCN1C2CCCC1CC(NC(=S)Nc1cccc(C)c1C)C2 (centres undefined) | inactive |
| CCCc1ccc(S(=O)(=O)Nc2ccc(C)c(NS(C)(=O)=O)c2)cc1 | inactive |
| CCC(C)Nc1nc(N)c([N+](=O)[O-])c(NCCO)n1 (centres undefined) | inactive |
| O=C(CCC(=O)c1ccc(F)cc1)Nc1cccc(Br)c1 | inactive |
| COc1ccc(Nc2cc3n(c(=O)n2)CCc2cc(OC)c(OC)cc2-3)cc1 | inactive |
| COc1ccc(-n2c(=S)[nH]c3ccccc3c2=S)cc1 | inactive |
| C=CCSc1nc2ccccc2n1C(=O)/C=C/c1cc(OC)c(OC)c(OC)c1 | inactive |
| CCOC(=O)Cc1csc(NC(=O)CSc2nnc(C(C)C)n2C)n1 | inactive |

| SMILES | Potency |
| --- | --- |
| CC(C)(C)C1CCC2(CC1)SCC(=O)N2c1ccccc1 (centres undefined) | inactive |
| CCCCCCCCCn1ccc(=N)cc1 | inactive |
| CC1CCCC(C)N1CCCNC(=O)Cn1ncc2c3ccccc3n(C)c2c1=O (centres undefined) | 14.6 µM (active) |
| CCc1ccc(C2c3[nH]c4ccccc4c3CCN2C(=O)c2cc[n+]([O-])cc2)cc1 (centres undefined) | inactive |
| CC(C)(C=O)C1=CC(=O)c2ccccc2C1=O | 51.9 µM (active) |
| CCC(=O)c1ccc2c(c1)OCCO2 | inactive |
| CCn1c(=NC(=O)CN2C(=O)CCC2=O)sc2c(OC)ccc(OC)c21 | 0.923 µM (active) |
| COc1ccc(/C=N/Nc2nc(=O)[nH]nc2C)cc1OC | inactive |
| COc1cccc(C(=O)NOCc2ccc(C)cc2)c1OC | inactive |
| O=C(NC(=O)c1c(F)cccc1F)Nc1ccccc1SC(F)F | inactive |
| CCOC(=O)CNS(=O)(=O)Cc1ccccc1 | inactive |
| Cc1ccc2c(c1)C(=O)CC(O)(C(F)(F)F)O2 (centres undefined) | inactive |
| CCC(=O)NC1=C(Cl)C(=O)C(NC(=O)CC)=C(Cl)C1=O | inactive |
| CCN(CC)c1ccc2cc(-c3nc4ccccc4[nH]3)c(=O)oc2c1 | inactive |
| Cc1ccccc1S(=O)(=O)Oc1ccc2ccc(O)cc2c1 | inactive |
| C/C=C\C=C/C(=O)Nc1cccc(C2=NOC3(C2)C[C@@H](C(N)=O)N(C(=O)COc2ccc(Cl)cc2)C3)c1 (some centres undefined) | inactive |
| CNC(=S)N(CCc1c(C)[nH]c2ccc(Cl)cc12)Cc1cccnc1 | inactive |
